Paper PMC7862700, “An all-to-all approach to the identification of sequence-specific readers for epigenetic DNA modifications on cytosine”

Key:
Assay in all cases: DAPPL (digital affinity profiling via proximity ligation, sequencing); 10 mM Tris-HCl pH 7.5, 50 mM NaCl, 1 mM DTT, 4% glycerol, room temperature, 30 min; GST-TFs on glutathione beads, 16-mer random dsDNA library, 0.1% formaldehyde crosslink after washing; high values mean tight binding
[1] = target: T1, ELK1 (Homo sapiens, UniProt P19419 1-428); settings: protein: recombinant; tags: N-terminal GST; dsDNA, one strand shown
T1 sequence: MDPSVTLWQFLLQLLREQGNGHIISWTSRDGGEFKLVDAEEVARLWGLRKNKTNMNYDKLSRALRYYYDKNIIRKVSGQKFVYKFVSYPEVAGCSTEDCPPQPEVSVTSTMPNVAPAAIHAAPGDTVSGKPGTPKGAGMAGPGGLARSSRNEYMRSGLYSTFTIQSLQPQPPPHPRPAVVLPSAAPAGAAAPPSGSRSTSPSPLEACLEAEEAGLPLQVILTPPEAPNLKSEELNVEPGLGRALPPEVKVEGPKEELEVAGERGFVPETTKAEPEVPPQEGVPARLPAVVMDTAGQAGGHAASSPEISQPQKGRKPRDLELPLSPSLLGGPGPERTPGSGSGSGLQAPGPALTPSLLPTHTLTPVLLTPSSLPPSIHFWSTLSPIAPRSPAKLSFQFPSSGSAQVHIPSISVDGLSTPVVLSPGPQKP
Procedure, shortened: (§1)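 Binding signal is each hexamer's read frequency for a factor divided by its frequency in the tag-only sample. The factors were GST-fused human transcription factors from yeast, captured on glutathione beads, DNA-barcoded and pooled with that sample. Pools were incubated with 200 nmole of a random double-stranded 16-mer DNA library in Tris/NaCl/DTT/glycerol buffer at room temperature for 30 min, then washed, crosslinked with 0.1% formaldehyde, proximity-ligated with BsaI/T4 ligase (1 h, 37 °C), PCR-amplified and sequenced on an Illumina NextSeq500.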

[2] = target: T2, ERG (Homo sapiens, UniProt P11308 1-479); settings: protein: recombinant; tags: N-terminal GST; dsDNA, one strand shown
T2 sequence: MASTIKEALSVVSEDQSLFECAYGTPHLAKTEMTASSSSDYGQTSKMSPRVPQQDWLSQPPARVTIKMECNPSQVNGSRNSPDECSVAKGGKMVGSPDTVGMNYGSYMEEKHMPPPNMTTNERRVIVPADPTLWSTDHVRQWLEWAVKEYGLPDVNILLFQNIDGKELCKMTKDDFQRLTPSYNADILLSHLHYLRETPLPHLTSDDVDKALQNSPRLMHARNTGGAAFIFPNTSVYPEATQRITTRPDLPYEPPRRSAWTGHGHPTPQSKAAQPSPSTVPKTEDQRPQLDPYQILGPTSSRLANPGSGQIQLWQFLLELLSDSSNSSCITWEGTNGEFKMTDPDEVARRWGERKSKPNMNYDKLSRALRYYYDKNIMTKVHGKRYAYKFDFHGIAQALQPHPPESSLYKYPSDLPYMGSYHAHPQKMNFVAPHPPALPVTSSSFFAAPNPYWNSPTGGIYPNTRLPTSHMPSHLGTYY
Procedure, shortened: as §1

[3] = target: ELF1 (Homo sapiens, UniProt P32519 1-619); settings: protein: recombinant; tags: N-terminal GST; dsDNA, one strand shown
Procedure, shortened: as §1

[4] = target: T3, EHF (Homo sapiens, UniProt Q9NZC4 1-300); settings: protein: recombinant; tags: N-terminal GST; dsDNA, one strand shown
T3 sequence: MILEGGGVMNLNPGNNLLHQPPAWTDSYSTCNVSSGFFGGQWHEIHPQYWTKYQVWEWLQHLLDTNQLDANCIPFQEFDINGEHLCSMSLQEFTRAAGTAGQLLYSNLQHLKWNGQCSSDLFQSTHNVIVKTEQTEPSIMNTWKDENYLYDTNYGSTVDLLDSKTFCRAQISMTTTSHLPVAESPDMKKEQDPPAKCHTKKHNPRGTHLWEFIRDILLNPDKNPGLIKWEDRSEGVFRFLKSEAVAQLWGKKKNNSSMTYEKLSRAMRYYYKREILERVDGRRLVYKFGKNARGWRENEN
Procedure, shortened: as §1

[5] = target: SPI1 (Homo sapiens, UniProt P17947 1-270); settings: protein: recombinant; tags: N-terminal GST; dsDNA, one strand shown
Procedure, shortened: as §1

[6] = target: SPIB (Homo sapiens, UniProt Q01892 1-262); settings: protein: recombinant; tags: N-terminal GST; dsDNA, one strand shown
Procedure, shortened: as §1

[7] = target: T4, ELK3 (Homo sapiens, UniProt P41970 1-407); settings: protein: recombinant; tags: N-terminal GST; dsDNA, one strand shown
T4 sequence: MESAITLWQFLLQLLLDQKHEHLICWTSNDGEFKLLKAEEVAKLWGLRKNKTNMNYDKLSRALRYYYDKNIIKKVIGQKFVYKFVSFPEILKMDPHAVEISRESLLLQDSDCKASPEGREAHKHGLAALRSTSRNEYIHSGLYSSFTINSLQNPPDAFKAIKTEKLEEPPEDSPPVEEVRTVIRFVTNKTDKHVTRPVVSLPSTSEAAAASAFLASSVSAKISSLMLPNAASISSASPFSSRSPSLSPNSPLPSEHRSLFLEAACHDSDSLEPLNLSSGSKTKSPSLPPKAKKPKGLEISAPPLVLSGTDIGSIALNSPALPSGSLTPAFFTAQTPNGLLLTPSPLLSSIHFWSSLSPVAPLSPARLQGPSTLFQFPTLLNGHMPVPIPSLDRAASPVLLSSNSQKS
Procedure, shortened: as §1

[8] = target: HSF1 (Homo sapiens, UniProt Q00613 1-529); settings: protein: recombinant; tags: N-terminal GST; chain copies: 3; dsDNA, one strand shown
Procedure, shortened: as §1

[9] = target: T5, SPIC (Homo sapiens, UniProt Q8N5J4 1-248); settings: protein: recombinant; tags: N-terminal GST; dsDNA, one strand shown
T5 sequence: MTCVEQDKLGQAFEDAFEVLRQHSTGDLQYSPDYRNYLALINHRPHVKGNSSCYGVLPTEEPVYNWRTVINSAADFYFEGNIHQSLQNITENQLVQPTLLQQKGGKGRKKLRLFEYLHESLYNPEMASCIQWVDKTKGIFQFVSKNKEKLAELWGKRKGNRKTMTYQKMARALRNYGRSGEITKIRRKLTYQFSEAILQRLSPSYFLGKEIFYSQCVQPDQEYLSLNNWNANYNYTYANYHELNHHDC
Procedure, shortened: as §1

[10] = target: T6, ELK4 (Homo sapiens, UniProt P28324-2 1-405); settings: protein: recombinant; tags: N-terminal GST; dsDNA, one strand shown
T6 sequence: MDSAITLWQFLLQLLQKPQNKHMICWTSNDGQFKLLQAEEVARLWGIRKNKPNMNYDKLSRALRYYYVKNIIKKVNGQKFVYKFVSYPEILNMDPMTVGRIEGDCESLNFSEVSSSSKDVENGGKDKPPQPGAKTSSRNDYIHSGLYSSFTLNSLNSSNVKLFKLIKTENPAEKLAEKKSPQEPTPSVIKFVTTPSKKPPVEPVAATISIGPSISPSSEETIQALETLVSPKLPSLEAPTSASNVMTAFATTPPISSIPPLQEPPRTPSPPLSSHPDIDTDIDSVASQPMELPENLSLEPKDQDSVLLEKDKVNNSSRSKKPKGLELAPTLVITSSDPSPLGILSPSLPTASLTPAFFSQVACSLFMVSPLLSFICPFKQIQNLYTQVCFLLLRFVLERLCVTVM
Procedure, shortened: as §1

[11] = target: T7, ETV2 (Homo sapiens, UniProt O00321 1-342); settings: protein: recombinant; tags: N-terminal GST; dsDNA, one strand shown
T7 sequence: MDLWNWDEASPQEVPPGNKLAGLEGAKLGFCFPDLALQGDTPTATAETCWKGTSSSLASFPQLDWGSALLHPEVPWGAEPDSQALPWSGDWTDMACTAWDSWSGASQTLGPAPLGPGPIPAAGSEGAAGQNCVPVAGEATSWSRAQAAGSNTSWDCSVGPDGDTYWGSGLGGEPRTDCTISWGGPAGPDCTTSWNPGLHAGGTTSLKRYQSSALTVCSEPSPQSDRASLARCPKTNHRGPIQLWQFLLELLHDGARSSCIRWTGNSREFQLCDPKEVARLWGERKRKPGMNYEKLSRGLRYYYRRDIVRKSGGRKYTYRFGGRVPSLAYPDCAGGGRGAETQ
Procedure, shortened: as §1

[12] = target: T8, ELF3 (Homo sapiens, UniProt P78545 1-371); settings: protein: recombinant; tags: N-terminal GST; dsDNA, one strand shown
T8 sequence: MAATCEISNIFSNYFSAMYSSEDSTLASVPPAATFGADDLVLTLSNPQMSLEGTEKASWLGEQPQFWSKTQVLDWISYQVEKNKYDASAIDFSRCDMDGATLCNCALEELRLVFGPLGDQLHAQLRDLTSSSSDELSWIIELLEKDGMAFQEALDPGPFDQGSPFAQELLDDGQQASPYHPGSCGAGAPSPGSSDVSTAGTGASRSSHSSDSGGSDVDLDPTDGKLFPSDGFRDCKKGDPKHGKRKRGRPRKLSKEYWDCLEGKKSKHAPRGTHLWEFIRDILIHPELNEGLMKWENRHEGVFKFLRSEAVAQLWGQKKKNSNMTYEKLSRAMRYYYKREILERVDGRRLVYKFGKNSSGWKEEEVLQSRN
Procedure, shortened: as §1

[13] = target: ETV1 (Homo sapiens, UniProt P50549 1-477); settings: protein: recombinant; tags: N-terminal GST; dsDNA, one strand shown
Procedure, shortened: as §1

[14] = target: T9, ERF (Homo sapiens, UniProt P50548 1-548); settings: protein: recombinant; tags: N-terminal GST; dsDNA, one strand shown
T9 sequence: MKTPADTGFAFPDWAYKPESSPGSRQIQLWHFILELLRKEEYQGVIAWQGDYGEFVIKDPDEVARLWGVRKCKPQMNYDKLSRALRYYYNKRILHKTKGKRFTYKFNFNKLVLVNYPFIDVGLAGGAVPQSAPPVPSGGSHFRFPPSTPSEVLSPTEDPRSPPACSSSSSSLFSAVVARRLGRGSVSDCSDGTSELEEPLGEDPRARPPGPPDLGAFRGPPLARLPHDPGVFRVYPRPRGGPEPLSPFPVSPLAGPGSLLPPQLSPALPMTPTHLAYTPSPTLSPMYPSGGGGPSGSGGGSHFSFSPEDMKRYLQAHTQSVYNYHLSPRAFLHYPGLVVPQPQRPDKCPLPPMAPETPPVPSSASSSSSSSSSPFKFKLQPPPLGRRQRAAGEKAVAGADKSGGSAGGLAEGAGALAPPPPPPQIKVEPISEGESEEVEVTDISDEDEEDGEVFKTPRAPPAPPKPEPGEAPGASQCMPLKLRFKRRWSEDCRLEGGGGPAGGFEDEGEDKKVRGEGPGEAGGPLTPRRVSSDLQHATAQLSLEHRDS
Procedure, shortened: as §1

[15] = target: T10, ETS2 (Homo sapiens, UniProt P15036 1-469); settings: protein: recombinant; tags: N-terminal GST; dsDNA, one strand shown
T10 sequence: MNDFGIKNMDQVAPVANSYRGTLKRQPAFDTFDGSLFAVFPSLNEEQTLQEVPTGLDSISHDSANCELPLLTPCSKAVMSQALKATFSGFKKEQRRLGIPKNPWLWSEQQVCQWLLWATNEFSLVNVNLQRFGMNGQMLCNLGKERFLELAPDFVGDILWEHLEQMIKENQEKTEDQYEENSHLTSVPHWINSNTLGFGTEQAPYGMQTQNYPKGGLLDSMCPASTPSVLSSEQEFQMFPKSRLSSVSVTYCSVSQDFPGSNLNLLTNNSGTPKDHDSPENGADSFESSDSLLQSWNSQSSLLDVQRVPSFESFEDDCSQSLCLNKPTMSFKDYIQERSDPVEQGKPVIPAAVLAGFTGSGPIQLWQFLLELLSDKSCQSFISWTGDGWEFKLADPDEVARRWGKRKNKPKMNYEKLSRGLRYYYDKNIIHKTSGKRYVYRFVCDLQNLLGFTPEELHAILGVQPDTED
Procedure, shortened: as §1

[16] = target: T11, ETV3 (Homo sapiens, UniProt P41162-2 1-143); settings: protein: recombinant; tags: N-terminal GST; dsDNA, one strand shown
T11 sequence: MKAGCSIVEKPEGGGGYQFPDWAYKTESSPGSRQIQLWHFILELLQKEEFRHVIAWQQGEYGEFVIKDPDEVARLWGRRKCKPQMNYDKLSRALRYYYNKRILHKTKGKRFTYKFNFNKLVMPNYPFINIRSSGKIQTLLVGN
Procedure, shortened: as §1

Sequence of HSF1 (Q00613 whole entry): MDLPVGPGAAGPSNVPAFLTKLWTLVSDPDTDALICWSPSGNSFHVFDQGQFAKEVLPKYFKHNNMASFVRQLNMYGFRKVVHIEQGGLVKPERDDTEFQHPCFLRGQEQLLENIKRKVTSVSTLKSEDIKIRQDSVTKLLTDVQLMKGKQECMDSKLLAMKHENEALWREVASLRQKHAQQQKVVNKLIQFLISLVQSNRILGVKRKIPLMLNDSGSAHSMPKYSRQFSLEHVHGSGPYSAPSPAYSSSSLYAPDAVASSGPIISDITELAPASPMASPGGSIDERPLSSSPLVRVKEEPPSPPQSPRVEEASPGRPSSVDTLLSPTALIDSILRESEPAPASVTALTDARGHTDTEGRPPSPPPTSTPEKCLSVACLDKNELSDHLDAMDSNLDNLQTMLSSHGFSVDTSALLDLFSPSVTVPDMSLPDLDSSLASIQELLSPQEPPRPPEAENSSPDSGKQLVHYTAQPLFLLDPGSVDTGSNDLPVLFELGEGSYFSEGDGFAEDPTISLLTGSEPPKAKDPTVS
Sequence of SPIB (Q01892 whole entry): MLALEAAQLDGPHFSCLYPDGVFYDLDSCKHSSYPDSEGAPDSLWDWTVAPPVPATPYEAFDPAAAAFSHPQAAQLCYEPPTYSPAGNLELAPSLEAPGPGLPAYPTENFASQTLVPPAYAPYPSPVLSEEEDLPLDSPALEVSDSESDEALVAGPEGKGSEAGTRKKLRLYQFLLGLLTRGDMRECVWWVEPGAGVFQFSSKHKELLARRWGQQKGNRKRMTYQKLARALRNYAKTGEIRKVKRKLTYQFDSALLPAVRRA
Sequence of ETV1 (P50549 whole entry): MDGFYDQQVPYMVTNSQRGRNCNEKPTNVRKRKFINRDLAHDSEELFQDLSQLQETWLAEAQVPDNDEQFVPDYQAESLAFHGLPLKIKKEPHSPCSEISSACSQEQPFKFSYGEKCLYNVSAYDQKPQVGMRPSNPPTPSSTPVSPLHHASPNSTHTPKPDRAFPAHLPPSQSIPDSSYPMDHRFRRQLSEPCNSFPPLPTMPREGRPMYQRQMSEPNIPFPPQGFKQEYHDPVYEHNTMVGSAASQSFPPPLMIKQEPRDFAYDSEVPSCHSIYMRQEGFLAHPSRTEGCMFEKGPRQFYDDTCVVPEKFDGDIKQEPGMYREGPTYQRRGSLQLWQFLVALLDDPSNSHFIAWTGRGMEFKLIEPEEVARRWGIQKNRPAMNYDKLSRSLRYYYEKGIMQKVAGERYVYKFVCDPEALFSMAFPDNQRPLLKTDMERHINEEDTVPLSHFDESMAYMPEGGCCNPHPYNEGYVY
Sequence of ELF1 (P32519 whole entry): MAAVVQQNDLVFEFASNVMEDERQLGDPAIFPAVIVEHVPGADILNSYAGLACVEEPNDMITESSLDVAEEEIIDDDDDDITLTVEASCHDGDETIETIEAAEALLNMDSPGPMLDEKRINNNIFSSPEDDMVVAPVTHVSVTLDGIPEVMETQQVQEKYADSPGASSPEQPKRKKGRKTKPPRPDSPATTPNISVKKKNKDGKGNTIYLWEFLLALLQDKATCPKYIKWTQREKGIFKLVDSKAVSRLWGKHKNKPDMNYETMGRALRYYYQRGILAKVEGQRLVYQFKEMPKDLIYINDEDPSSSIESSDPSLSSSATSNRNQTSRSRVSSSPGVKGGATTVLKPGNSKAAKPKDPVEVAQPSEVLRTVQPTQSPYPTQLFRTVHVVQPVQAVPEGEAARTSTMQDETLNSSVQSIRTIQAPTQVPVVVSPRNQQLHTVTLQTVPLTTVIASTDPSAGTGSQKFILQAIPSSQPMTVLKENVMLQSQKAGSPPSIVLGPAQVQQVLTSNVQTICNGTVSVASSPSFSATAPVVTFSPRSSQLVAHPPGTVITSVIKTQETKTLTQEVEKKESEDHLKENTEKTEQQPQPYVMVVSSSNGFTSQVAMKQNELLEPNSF

Row | Sequence | binding signal [1] | binding signal [2] | binding signal [3] | binding signal [4] | binding signal [5] | binding signal [6] | binding signal [7] | binding signal [8] | binding signal [9] | binding signal [10] | binding signal [11] | binding signal [12] | binding signal [13] | binding signal [14] | binding signal [15] | binding signal [16]
1 | CGCAAA | 1.01 fold enrichment (6-mer frequency, TF over GST control) | 1.04 fold enrichment (6-mer frequency, TF over GST control) | 1 fold enrichment (6-mer frequency, TF over GST control) | 1.03 fold enrichment (6-mer frequency, TF over GST control) | 1.05 fold enrichment (6-mer frequency, TF over GST control) | 1.02 fold enrichment (6-mer frequency, TF over GST control) | 1.08 fold enrichment (6-mer frequency, TF over GST control) | 1.01 fold enrichment (6-mer frequency, TF over GST control) | 1.02 fold enrichment (6-mer frequency, TF over GST control) | 1.03 fold enrichment (6-mer frequency, TF over GST control) | 1.07 fold enrichment (6-mer frequency, TF over GST control) | 1.13 fold enrichment (6-mer frequency, TF over GST control) | 1.11 fold enrichment (6-mer frequency, TF over GST control) | 1.1 fold enrichment (6-mer frequency, TF over GST control) | 1.06 fold enrichment (6-mer frequency, TF over GST control) | 
2 | CCCTAG | 1.04 fold enrichment (6-mer frequency, TF over GST control) |  | 1.06 fold enrichment (6-mer frequency, TF over GST control) |  | 1 fold enrichment (6-mer frequency, TF over GST control) | 1.05 fold enrichment (6-mer frequency, TF over GST control) |  | 1.15 fold enrichment (6-mer frequency, TF over GST control) | 1.18 fold enrichment (6-mer frequency, TF over GST control) | 1.01 fold enrichment (6-mer frequency, TF over GST control) |  | 1.13 fold enrichment (6-mer frequency, TF over GST control) | 1.01 fold enrichment (6-mer frequency, TF over GST control) | 1.04 fold enrichment (6-mer frequency, TF over GST control) | 1.03 fold enrichment (6-mer frequency, TF over GST control) | 1.04 fold enrichment (6-mer frequency, TF over GST control)
3 | TACCAG |  |  |  |  |  |  |  | 1.22 fold enrichment (6-mer frequency, TF over GST control) |  |  |  |  |  |  |  | 
